Source: PubChem BioAssay (National Center for Advancing Translational Sciences (NCATS))
Sampled rows, rich in hits. Any-hit rate of the full collection: about 3%.
SNCA expr inh: Primary qHTS assay for inhibitors of alpha-synuclein gene (SNCA) expression. HEK-293 SNCA-luciferase knock-in, luminescence, 24 h. Potency, µM (highest dose often 57.2 µM), most hits filed as inhibitors. hit rate 0.17% among 140,000. AID 1671194, 2021; further: nearly all actives have a fitted effect of over 45% in size
IP6K1 inhibitor: Primary qHTS assay for small molecule inhibitors of Inositol hexaphosphate kinase 1 (IP6K1). Inositol hexakisphosphate kinase 1 (Homo sapiens), Q92551. IP6K1 kinase, ADP-Glo luminescence, 2 h; stronger effect = lower value. activity change, % (series mostly up to about 58 µM). hit rate 0.81% among 140,000; in the data active means activity change below about -25%
Target sequence (Q92551 whole entry, looked up): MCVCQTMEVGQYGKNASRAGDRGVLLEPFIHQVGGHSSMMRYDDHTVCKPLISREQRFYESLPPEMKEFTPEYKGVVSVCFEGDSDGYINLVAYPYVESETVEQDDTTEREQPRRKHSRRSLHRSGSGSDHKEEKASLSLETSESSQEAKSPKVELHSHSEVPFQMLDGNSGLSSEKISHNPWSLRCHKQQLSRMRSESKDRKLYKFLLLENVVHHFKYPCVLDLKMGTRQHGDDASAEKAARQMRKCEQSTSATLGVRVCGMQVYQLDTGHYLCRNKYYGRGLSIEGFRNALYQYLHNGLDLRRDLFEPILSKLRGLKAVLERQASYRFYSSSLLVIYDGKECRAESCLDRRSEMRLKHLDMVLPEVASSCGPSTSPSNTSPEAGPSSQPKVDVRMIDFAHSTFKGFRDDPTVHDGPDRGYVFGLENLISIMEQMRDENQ
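ADP-Glo luminescence measures ADP made by human IP6K1 during a 2 h RT reaction with ATP/IP6 (mix at 1.3 mM/130 uM); top library doses 57.5 and 19.1 uM final.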
HEK293 viab: GF-AFC viability counterscreen for inhibitors of alpha-synuclein gene (SNCA) expression; AID 1671193, 2021; hit rate 0.12% among 150,000; Potency, µM (highest dose often 57.1 µM), usual class: cytotoxic; HEK-293-SNCA-luc viability, GF-AFC fluorescence, 24 h; further: nearly all actives have a fitted effect of over 30% in size
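HEK-293-SNCA-luc cells (1500/well) plated 24 h, then exposed 24 h to a dilution series; GF-AFC added 30 min at 37C, fluorescence 405/540 nm; normalised to medium-only and DMSO wells, Hill fit.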
KDM5B inh: Primary screen for KDM5B Histone Demethylases FDH-coupled qHTS. Lysine-specific demethylase 5B (Homo sapiens), Q9UGL1. KDM5B demethylase, FDH-coupled NADH fluorescence (FDH is formaldehyde dehydrogenase). Potency, µM (highest dose often 57.7 µM), usual class: inhibitors. hit rate 2.6% among 220,000. AID 1347165, 2019; further: nearly all actives have a fitted effect of over 70% in size
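Inhibition is measured as reduced NADH fluorescence generation from FDH coupling to formaldehyde release. Truncated KDM5BΔAP at 200 nM final acts on H3K4me3 peptide (12.5 µM in substrate mix) in pH 7.5 HEPES buffer with Tween-20, 30 min, room temperature.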
Large screens that a line does not name were inactive. Unless noted, the call rests on the fitted dose curve; in most records, active means well fitted curve in the direction sought with a large enough effect; inconclusive means small, poorly fitted or top-dose-only effect, or another doubt; inactive means no such curve, though single readings can be large; an effect the other way counts as inactive or inconclusive.

Cc1ncoc1C(=O)NCc1cc(Cl)cc2c(C)c(-c3ccccc3)[nH]c12	KDM5B inh 35µM
COCC(=O)NC1CCN(c2nc3ncccc3o2)CC1	KDM5B inh 32µM
Cc1noc(C)c1COc1ccc(C(=O)N[C@@H]2CN(C(=O)Nc3cccc(C(F)(F)F)c3)CCC[C@H]2O)cc1	none
O=C(c1ccc(-c2ccc(N3CCSCC3)nc2)cc1)N1CCOCC1	KDM5B inh 22µM
O=C1CCCN1CC1CCN(C(=O)c2ccc(N3CC[C@H](O)C3)nc2)CC1	KDM5B inh inconclusive
Cc1noc(-c2ccn3c(CNC(=O)Cc4ccc(OC(F)(F)F)cc4)nnc3c2)n1	KDM5B inh inconclusive
O=C(C1CC1)N1CCCC(c2nn(-c3ccccn3)c(=O)[nH]2)C1 (stereo not given)	none (no result: KDM5B inh)
CN1CCN(C(=O)N2Cc3ccccc3OC3(CCN(C(=O)N(C)C)CC3)C2)CC1	none
Oc1ccc(Cl)cc1C=Nc1ccc(Cl)cc1C(F)(F)F	none (no result: SNCA expr inh, IP6K1 inhibitor, HEK293 viab)
COc1ccc(F)cc1-c1ccc(CN2CCCCC2C(=O)NCCc2ccc(Cl)cc2)cc1 (stereo not given)	none (no result: SNCA expr inh, HEK293 viab, KDM5B inh)
O=C(C[C@@H]1CCNC[C@@H]1Cc1cc(-c2ccccc2)on1)N1CCC(Cc2ccccc2)CC1	none
COc1cccc2c1CCN=C2C[C@H]1CN(C(=O)C2CCC2)CC[C@H]1CC(=O)O	KDM5B inh 35µM
COCCn1c(=O)c(C(=O)NCc2ccc(C(F)(F)F)cc2)nc2cccnc21	none (no result: KDM5B inh)
COCCNC(=O)c1ccc2c(c1)N(C)C(CC(=O)NCc1ccccn1)CO2 (stereo not given)	SNCA expr inh inconclusive, KDM5B inh 28.2µM
CCc1nc2c(NS(=O)(=O)c3cccnc3)cccn2n1	none
O=[N+]([O-])c1ccc2c(c1)S(=O)(=O)C=C2	SNCA expr inh 5.01µM, HEK293 viab inconclusive (no result: IP6K1 inhibitor, KDM5B inh)
Cc1c(C(=O)N2CCN(c3ccccc3O)CC2)oc2c1C(=O)CC(C)(C)C2	none (no result: SNCA expr inh, IP6K1 inhibitor, HEK293 viab)
c1ccc(-c2cc3c(cn2)NCCN(CC2CC2)C3)cc1	KDM5B inh 35µM
O=C(N[C@H]1CCN2C(=O)c3cc(-c4cccs4)ccc3NC(=O)[C@H]12)c1cccc(F)c1	KDM5B inh 28µM
O=C(NCc1ccnc2[nH]ccc12)c1ccccc1	none
CC1(COCC2CC2)COc2ccc(C(=O)Nc3cccc([S+](C)(=O)[O-])c3)cc2N1 (stereo not given)	KDM5B inh inconclusive
FC(F)(F)c1ccccc1-c1cc(-c2cccnc2)c2cncn2c1	SNCA expr inh inconclusive, KDM5B inh inconclusive
COc1ccccc1-c1cnc(Nc2ccc(Cl)cn2)c2c1CCO2	KDM5B inh 35.5µM
COc1cccc(CN2CC[C@@H](CO)N(C)c3nc(C)ccc3C2)c1	KDM5B inh 35µM
COc1ccc(-c2noc([C@@H]3Cc4nc[nH]c4CN3Cc3ccc(NC(C)=O)cc3)n2)cc1	SNCA expr inh inconclusive, KDM5B inh inconclusive
O=C(CCc1ccccc1)N1CCC2(CC1)CN(c1ncccn1)CC2CO (stereo not given)	KDM5B inh inconclusive
CC(C)CSc1nnc(-c2c[nH]c3ccccc23)n1C1CC1	none (no result: SNCA expr inh, IP6K1 inhibitor, HEK293 viab)
CCCc1noc(-c2ccn3c(CNC(=O)c4ccc(C)c(C)c4)nnc3c2)n1	KDM5B inh 4.5µM
CC(=O)Nc1cccc(-c2cnc3n[nH]c(-c4ccc(F)cc4C)c3n2)c1	SNCA expr inh inconclusive, KDM5B inh 35µM
CC1(COc2ccccc2)COc2ccc(C(=O)NCc3ccccc3)cc2N1 (stereo not given)	SNCA expr inh inconclusive, HEK293 viab inconclusive, KDM5B inh inconclusive
Cc1ccc(CNC(=O)CCc2ncc(-c3c(F)cccc3F)o2)cc1F	none (no result: SNCA expr inh, IP6K1 inhibitor, HEK293 viab)
c1csc(-c2nc3nccc(-c4ccsc4)n3n2)c1	KDM5B inh inconclusive
CN(C)C[C@@H]1CN(Cc2cccnc2)C[C@H]1NC(=O)c1cc2ccccc2[nH]1	KDM5B inh 28.2µM
Cc1ccc(CCNC(=O)c2cc3c(N4CCCC4)nc(C)cn3n2)cc1	none
Cc1nn(-c2ccccc2)c2c1C(C(C)C)N(C1CCN(C(=O)Nc3ccc(Cl)cc3)C1)C2=O (stereo not given)	none (no result: SNCA expr inh, HEK293 viab, KDM5B inh)
CCCCNC(=O)CN1C(=O)COc2ccc(S(=O)(=O)N3CCCC3)cc21	none
COc1ccc(-c2nc(C)nc3c2CCN(Cc2cc(C)on2)CC3)cc1	KDM5B inh 20µM
Cc1nn(-c2ccccc2)c2c1C(C1CC1)N(CC1CN(C(=O)c3ccccc3F)C1)C2=O (stereo not given)	none (no result: SNCA expr inh, HEK293 viab, KDM5B inh)
CNc1ccc(C(=O)N2CCC(CCn3cccn3)CC2)cn1	KDM5B inh 22µM
CC(=O)c1cccc(NC(=O)c2ccc3c(c2)NC(=O)CS3)c1	none (no result: SNCA expr inh, IP6K1 inhibitor, HEK293 viab)
O=C1Nc2ccc(-c3ccc4c(c3)OCO4)cc2C(=O)N2CC[C@H](NC(=O)N3CCOCC3)[C@@H]12	none
COCCNC(=O)c1ccc2c(c1)OCCN(c1ccccc1)C2	none
CC1(COc2cccnc2)COc2ccc(C(=O)NCc3ccc4c(c3)OCO4)cc2N1 (stereo not given)	KDM5B inh 16µM
COc1cc2nc(-c3cc4c(c(OC)c3)OCCNC4)cc(C)c2cc1OC	KDM5B inh 31.6µM
COc1cccc(C(=O)NCCNC(=O)c2ccc(-c3cccc(OC)c3)cc2)c1	none (no result: SNCA expr inh, HEK293 viab, KDM5B inh)
CC(=O)NC1CCN(Cc2cccc(-c3cccs3)c2)CC1	none (no result: KDM5B inh)
CC1(C(=O)NCc2ccncc2)CN(Cc2ccccc2)Cc2ccc(N3CCOCC3)nc21 (stereo not given)	KDM5B inh inconclusive
CC(C)NC(=O)c1nc(-c2ccc(F)cc2)c2ccccn12	KDM5B inh 35.5µM
CC(C)OCCCNc1nc2c(S(=O)(=O)c3ccc(Br)cc3)nnn2c2ccccc12	KDM5B inh inconclusive
COCCNC(=O)c1ccc2c(c1)N(C)C(CC(=O)Nc1ccccc1)CO2 (stereo not given)	KDM5B inh 32µM
CCC(=O)N1CCc2c(sc3ncnc(N)c23)C1	KDM5B inh 28µM
COc1ccc(C(=O)N2CCc3ccc(C(=O)NCc4ccccc4)cc32)cc1	none
Cc1ccccc1Nc1c(-c2cccc(O)c2)nc2ccc(Br)cn12	SNCA expr inh inconclusive, KDM5B inh inconclusive
CCN(CCOc1ccc(F)cc1)C(=O)c1cnc(NC(C)C)nc1	KDM5B inh 28.2µM
O=[N+]([O-])c1cccc(Br)c1	none (no result: SNCA expr inh, IP6K1 inhibitor, HEK293 viab)
O=C(c1nc(-c2ccc(Cl)cc2)c2cnccn12)N1CCOCC1	KDM5B inh 32µM
COC(=O)[C@@H]1Cc2c([nH]c3ccccc23)[C@H]2C[C@@H](NCc3cccnc3)C[C@@H](c3ccc(F)cc3)N21	KDM5B inh inconclusive
